Results as given in the supplement of paper PMC12645437, “Orthogonal IMiD-Degron Pairs Induce Selective Protein Degradation in Cells” (ACS Chemical Biology, 2025).
The full ranking holds about 8,300 sequences; the median of “log2 fold change of degron read counts, EGFP-low vs EGFP+ sorted cells (limma voom), compound-induced degradation” is about -1.1, and the highest 2% start at about 3.2. The full list was thinned out, with the highest values kept by preference.

Target: T1, CRBN, Q96SW2
T1 chain: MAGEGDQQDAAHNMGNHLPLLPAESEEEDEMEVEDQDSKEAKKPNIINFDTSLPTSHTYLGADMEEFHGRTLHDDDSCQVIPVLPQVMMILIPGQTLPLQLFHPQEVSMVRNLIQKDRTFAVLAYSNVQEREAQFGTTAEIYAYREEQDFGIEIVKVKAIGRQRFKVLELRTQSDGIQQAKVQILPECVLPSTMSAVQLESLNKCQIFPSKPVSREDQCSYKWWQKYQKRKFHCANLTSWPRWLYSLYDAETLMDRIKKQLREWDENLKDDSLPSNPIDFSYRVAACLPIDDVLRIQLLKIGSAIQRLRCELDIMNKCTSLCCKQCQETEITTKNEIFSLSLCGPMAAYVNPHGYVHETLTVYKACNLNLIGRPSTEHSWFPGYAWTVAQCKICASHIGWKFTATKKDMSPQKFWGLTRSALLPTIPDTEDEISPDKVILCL
Test: log2 fold change of degron read counts, EGFP-low vs EGFP+ sorted cells (limma voom), compound-induced degradation; higher = more compound-induced degradation of the degron-EGFP fusion; degrons are variants of IKZF1/3 zinc finger 2; compound dose not given here
Settings: Jurkat, 18 h

[1] = compound: compound 19 (5-tert-butyl-thalidomide)
[2] = compound: compound 22 (5-morpholino-thalidomide)
[3] = compound: compound 33 (diphenyl IMiD analogue)
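Note: pooled lentiviral library of zinc finger degron-EGFP fusions in mCherry-positive Jurkat cells, FACS-sorted after compound exposure, with degron abundance counted by next-generation sequencing.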

For LRCEICGFICTQKGNLLRHIKL [46L_47R_49E_50I_52G_53F_54I_55C_67L_, Q9UKT9], the “log2 fold change of degron read counts” value [1] was -0.547, the “log2 fold change of degron read counts” value [2] was -1.4 and the “log2 fold change of degron read counts” value [3] was 0.271. For the same sequence, the “log2 fold change of degron read counts” value (compound: thalidomide) was 0.795.

FVCEICGRRFTQKGNLLRHIKL [46F_47V_49E_50I_52G_53R_54R_55F_67L_, Q9UKT9] was tested, and the “log2 fold change of degron read counts” value [1] was -1.38, the “log2 fold change of degron read counts” value [2] was -0.295 and the “log2 fold change of degron read counts” value [3] was -0.924. The “log2 fold change of degron read counts” value (compound: thalidomide) was 1.44.

LWCPICGFICTQKGNLLRHIKL [46L_47W_49P_50I_52G_53F_54I_55C_67L_, Q9UKT9] was tested, and the “log2 fold change of degron read counts” value [1] was 2.27, the “log2 fold change of degron read counts” value [2] was 2.7 and the “log2 fold change of degron read counts” value [3] was 2.35. The “log2 fold change of degron read counts” value (compound: thalidomide) was 1.24.

For FNCEQCGAQFTQKGNLLRHIKL [46F_47N_49E_50Q_52G_53A_54Q_55F_67L_, Q9UKT9], the “log2 fold change of degron read counts” value [1] was -1.51, the “log2 fold change of degron read counts” value [2] was -2.31 and the “log2 fold change of degron read counts” value [3] was -2.13. For the same sequence, the “log2 fold change of degron read counts” value (compound: thalidomide) was -2.22.

With LTCNQCGFMCTQKGNLLRHIKL [46L_47T_49N_50Q_52G_53F_54M_55C_67L_, Q9UKT9] the “log2 fold change of degron read counts” value [1] was -2.05, the “log2 fold change of degron read counts” value [2] was -1.99 and the “log2 fold change of degron read counts” value [3] was -2.04. For the same sequence, the “log2 fold change of degron read counts” value (compound: thalidomide) was -1.23.

For FFCNQCGAKFTQKGNLLRHIKL [46F_47F_49N_50Q_52G_53A_54K_55F_67L_, Q9UKT9], the “log2 fold change of degron read counts” value [1] was -0.805, the “log2 fold change of degron read counts” value [2] was -0.929 and the “log2 fold change of degron read counts” value [3] was -1.59. For the same sequence, the “log2 fold change of degron read counts” value (compound: thalidomide) was -1.91.

FDCNVCGAPFTQKGNLLRHIKL [46F_47D_49N_50V_52G_53A_54P_55F_67L_, Q9UKT9] was tested, and the “log2 fold change of degron read counts” value [1] was -1.08, the “log2 fold change of degron read counts” value [2] was -1.02 and the “log2 fold change of degron read counts” value [3] was -1.22. For the same sequence, the “log2 fold change of degron read counts” value (compound: thalidomide) was -0.873.

In the case of LWCEICGFRCTQKGNLLRHIKL [46L_47W_49E_50I_52G_53F_54R_55C_67L_, Q9UKT9], the “log2 fold change of degron read counts” value [1] is reported as 3.39, the “log2 fold change of degron read counts” value [2] is reported as 3.5 and the “log2 fold change of degron read counts” value [3] is reported as 2.48. The “log2 fold change of degron read counts” value (compound: thalidomide) was 1.8.

With LNCEICGFRCTQKGNLLRHIKL [46L_47N_49E_50I_52G_53F_54R_55C_67L_, Q9UKT9] the “log2 fold change of degron read counts” value [1] was 1.31, the “log2 fold change of degron read counts” value [2] was 0.0636 and the “log2 fold change of degron read counts” value [3] was -0.877. The “log2 fold change of degron read counts” value (compound: thalidomide) was 0.378.

For LTCEICGFRCTQKGNLLRHIKL [46L_47T_49E_50I_52G_53F_54R_55C_67L_, Q9UKT9], the “log2 fold change of degron read counts” value [1] was 1.66, the “log2 fold change of degron read counts” value [2] was 2.1 and the “log2 fold change of degron read counts” value [3] was 1.15. The “log2 fold change of degron read counts” value (compound: thalidomide) was 2.73.

LGCEICGFRCTQKGNLLRHIKL [46L_47G_49E_50I_52G_53F_54R_55C_67L_, Q9UKT9] was tested, and the “log2 fold change of degron read counts” value [1] was 2.14, the “log2 fold change of degron read counts” value [2] was 1.52 and the “log2 fold change of degron read counts” value [3] was -0.383. The “log2 fold change of degron read counts” value (compound: thalidomide) was 0.468.

LACEICGFRCTQKGNLLRHIKL [46L_47A_49E_50I_52G_53F_54R_55C_67L_, Q9UKT9] was tested, and the “log2 fold change of degron read counts” value [1] was 3.5, the “log2 fold change of degron read counts” value [2] was 2.79 and the “log2 fold change of degron read counts” value [3] was 0.159. For the same sequence, the “log2 fold change of degron read counts” value (compound: thalidomide) was 1.41.

With LVCEICGFRCTQKGNLLRHIKL [46L_47V_49E_50I_52G_53F_54R_55C_67L_, Q9UKT9] the “log2 fold change of degron read counts” value [1] was 2.5, the “log2 fold change of degron read counts” value [2] was 2.55 and the “log2 fold change of degron read counts” value [3] was 1.39. The “log2 fold change of degron read counts” value (compound: thalidomide) was 3.28.

For LYCEICGFRCTQKGNLLRHIKL [46L_47Y_49E_50I_52G_53F_54R_55C_67L_, Q9UKT9], the “log2 fold change of degron read counts” value [1] was 3.55, the “log2 fold change of degron read counts” value [2] was 3.9 and the “log2 fold change of degron read counts” value [3] was 2.17. The “log2 fold change of degron read counts” value (compound: thalidomide) was 1.9.

LDCEICGFRCTQKGNLLRHIKL [46L_47D_49E_50I_52G_53F_54R_55C_67L_, Q9UKT9] was tested, and the “log2 fold change of degron read counts” value [1] was 0.949, the “log2 fold change of degron read counts” value [2] was -0.499 and the “log2 fold change of degron read counts” value [3] was -0.616. For the same sequence, the “log2 fold change of degron read counts” value (compound: thalidomide) was 0.426.

In the case of LMCEICGFRCTQKGNLLRHIKL [46L_47M_49E_50I_52G_53F_54R_55C_67L_, Q9UKT9], the “log2 fold change of degron read counts” value [1] is reported as 0.992, the “log2 fold change of degron read counts” value [2] is reported as 0.81 and the “log2 fold change of degron read counts” value [3] is reported as 2.15. For the same sequence, the “log2 fold change of degron read counts” value (compound: thalidomide) was 2.41.

In the case of LHCEICGFRCTQKGNLLRHIKL [46L_47H_49E_50I_52G_53F_54R_55C_67L_, Q9UKT9], the “log2 fold change of degron read counts” value [1] is reported as 2.71, the “log2 fold change of degron read counts” value [2] is reported as 2.4 and the “log2 fold change of degron read counts” value [3] is reported as 1.3. For the same sequence, the “log2 fold change of degron read counts” value (compound: thalidomide) was 1.88.

In the case of LCCEICGFRCTQKGNLLRHIKL [46L_47C_49E_50I_52G_53F_54R_55C_67L_, Q9UKT9], the “log2 fold change of degron read counts” value [1] is reported as 2.36, the “log2 fold change of degron read counts” value [2] is reported as 2.33 and the “log2 fold change of degron read counts” value [3] is reported as 1.37. The “log2 fold change of degron read counts” value (compound: thalidomide) was 2.65.

LSCEICGFRCTQKGNLLRHIKL [46L_47S_49E_50I_52G_53F_54R_55C_67L_, Q9UKT9] was tested, and the “log2 fold change of degron read counts” value [1] was 2.82, the “log2 fold change of degron read counts” value [2] was 2.76 and the “log2 fold change of degron read counts” value [3] was 0.517. For the same sequence, the “log2 fold change of degron read counts” value (compound: thalidomide) was 1.83.
